Test results reported in PubChem BioAssay (NCATS).
Results filed as inconclusive are left out. The source made the active and inactive calls. Unless noted, the call rests on the fitted dose curve; in most records, active means well fitted curve in the direction sought with a large enough effect; inconclusive means small, poorly fitted or top-dose-only effect, or another doubt; inactive means no such curve, though single readings can be large; an effect the other way counts as inactive or inconclusive. Peptide text beside a SMILES is read from it.

What was measured:
[1] = target: Mitogen-activated protein kinase 10 (Mus musculus) (UniProt Q61831); assay: JNK3 AlphaScreen Assay (AID 530; active means well fitted curve in either direction with a large enough effect, not every such curve was filed as active;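 further: kinase came from lysate of stimulated human HepG2 cells; signal reports phosphorylation of biotinylated GST-cJun 1-79 at Ser73 with 10 µM ATP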)
Procedure, shortened: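 Pre-activated (IL-1β/TNFα) JNK3 in HepG2 lysates phosphorylates biotin-GST-cJun(1-79), 10 uM ATP; anti-phospho-cJun(Ser73) AlphaScreen read at room temperature, pH 7.6 Tris buffer. Compounds pre-incubated 15 min as titrations.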

[2] = target: 3',5'-cyclic-AMP phosphodiesterase 4B (Homo sapiens) (UniProt Q07343); assay: qHTS Assay for Inhibitors of PDE-IV (AID 607; active means well fitted activation curve with a large enough effect in the main read-out, with a control signal flat, not every such curve was filed as active)
Procedure, shortened: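 The readout is membrane depolarisation from a cAMP-sensing CNG channel, detected with a potential dye at ex 535/em 590. Cells were HEK293-derived (endogenous PDE-IV) at 1000 cells/well, titrated up to 22.9 uM final.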

[3] = Cell Viability - N2a (AID 540); settings: N2a mouse neuroblastoma cell viability; activity change, negative = cytotoxicity: at 92.2 µM (top of the series); further: nearly all actives have a fitted effect of over 45% in size
Procedure, shortened: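 Luminescent ATP signal (CellTiter-Glo, 20 min at room temperature) served as the viability read-out after N2a cells were treated with compounds for 40 hours at 37 °C. Concentration-response data were fitted to the Hill equation for AC50.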

[4] = Cell Viability - NIH 3T3 (AID 541); further: nearly all actives have a fitted effect of over 25% in size
Procedure, shortened: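 Luminescent ATP signal (CellTiter-Glo) served as the viability read-out after NIH 3T3 cells were exposed to compounds over a concentration range for 40 hr at 37 °C. Hill-equation modelling of concentration-response data gave AC50.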

[5] = Cell Viability - HUV-EC-C (AID 542); further: nearly all actives have a fitted effect of over 35% in size
Procedure, shortened: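 qHTS cytotoxicity: HUV-EC-C, 1000 cells/well, 5 hr settle, compound 40 hr 37 °C, CellTiter-Glo, luminescence. AC50 via Hill equation.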

[6] = Cell Viability - H-4-II-E (AID 543); further: nearly all actives have a fitted effect of over 35% in size
Procedure, shortened: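 Luminescent ATP signal (CellTiter-Glo) served as the viability read-out, with cytotoxicity seen as a concentration-dependent ATP drop. Cells were treated for 40 hours in complete medium. AC50 values derive from Hill-equation modelling.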

[7] = Cell Viability - Renal Proximal Tubule (AID 545); further: nearly all actives have a fitted effect of over 40% in size
Procedure, shortened: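 Cytotoxicity is scored as a concentration-dependent drop in cellular ATP in primary rat renal proximal tubule cells exposed for 40 hr. AC50 derives from Hill modelling.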

[8] = Cell Viability - Mesenchymal (AID 546);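 further: cells exposed to compound for 40 hours before reading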
Procedure, shortened: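 Human kidney mesenchymal cells from normal renal glomeruli, 1000 cells/well, rested 5 hr at 37 °C, then treated 40 hr at 37 °C in complete medium. Cellular ATP read by CellTiter-Glo luminescence; AC50 from Hill-equation fits.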

[9] = Cellular Toxicity (caspase-3) HepG2 (AID 654);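 further: cells exposed to compound for 16 hours before reading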
Procedure, shortened: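 Cells plated 5 hr at 37 °C, compound added, incubated 16 hr at 37 °C. Caspase-Glo 3/7 reagent followed, 20 min at room temperature, then luminescence read. Activation scored as signal increase; AC50 from Hill fit.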

[10] = Cellular Toxicity (caspase-3) Jurkat (AID 655);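 further: cells exposed to compound for 16 h at 37 °C before reading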
Procedure, shortened: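 Caspase 3/7 activation is scored as increased luminescence in Jurkat cells cultured with compound for 16 hours in complete medium. AC50 values come from Hill fits of qHTS concentration-response data normalized to DMSO and 100 uM tamoxifen controls.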

[11] = Cellular Toxicity (caspase-3) HUV-EC-C (AID 656)
Procedure, shortened: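 Read-out: luminescence proportional to caspase 3/7 activity, measured 20 min after adding Caspase-Glo 3/7 reagent. Cells (HUV-EC-C) had received compound for 16 hr at 37°C. Increases relative to DMSO and 100 uM tamoxifen gave concentration-response AC50 values.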

[12] = Cellular Toxicity (caspase-3) SHSY5Y (AID 657)
Procedure, shortened: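 Cells plated and incubated 5 h at 37 °C, dosed over a concentration range, incubated 16 h, then given Caspase-Glo 3/7 reagent for 1 h at room temperature before luminescence reading. Staurosporine (10 uM) defined full stimulation.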

[13] = Cellular Toxicity (caspase-3) BJ (AID 658)
Procedure, shortened: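 BJ human foreskin fibroblasts, 1000 cells/well, treated 16 hours at 37 °C in complete medium; caspase 3/7 activity by Caspase-Glo luminescence after 1 hr at room temperature. Normalized to DMSO and 10 uM staurosporine; AC50 from Hill fits.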

[14] = Cellular Toxicity (caspase-3) MRC-5 (AID 659)
Procedure, shortened: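 MRC-5 human normal lung fibroblasts, 1500 cells/well, treated 16 h at 37 °C in complete medium. Caspase 3/7 measured by Caspase-Glo luminescence after 1 h at room temperature. Normalized to DMSO and 10 uM staurosporine; AC50 from Hill fit.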

[15] = Cellular Toxicity (caspase-3) Mesangial (AID 660)
Procedure, shortened: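 Mesangial cells, 1000/well, 5 h settle at 37 °C; compound 16 h, 37 °C; Caspase-Glo 3/7 reagent 20 min RT; luminescence. Norm.: DMSO = 0%, tamoxifen 100 uM = 100%. AC50, Hill fit.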

[16] = Cellular Toxicity (caspase-3) SK-N-SH (AID 661)
Procedure, shortened: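 Human neuroblastoma SK-N-SH, 1500 cells/well, 5 hr pre-incubation, then compound 16 hr, 37 °C. Caspase-Glo 3/7 reagent, 1 hr RT, luminescence. Norm. to DMSO/10 uM staurosporine; Hill-fit AC50.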

[17] = Cellular Toxicity (caspase-3) H-4-II-E (AID 663);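 further: cells exposed to compound for 16 hr before readout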
Procedure, shortened: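 Rat hepatoma H-4-II-E cells (1500/well) plated 5 hr, then exposed to compound titrations for 16 hr at 37 °C. Caspase-Glo 3/7 luminescence read after 20 min at RT; data normalized to DMSO and 100 uM tamoxifen, AC50 from Hill fits.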

[18] = Cellular Toxicity (caspase-3) N2a (AID 665);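 further: compound exposure lasted 16 h at 37 °C before readout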
Procedure, shortened: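 N2a cells, 1500/well, 5 h settle at 37 °C; cpd 16 h, 37 °C; Caspase-Glo 3/7, 1 h RT; luminescence. Norm: DMSO = 0, 10 uM staurosporine = 100%. AC50, Hill fit.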

[19] = Cellular Toxicity (caspase-3) NIH 3T3 (AID 666);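 further: caspase signal read after 16 h compound exposure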
Procedure, shortened: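 Luminescence from aminoluciferin released by caspase-3/7 cleavage of a peptide substrate served as read-out. Mouse fibroblast NIH 3T3 cells were exposed to compounds over a concentration range for 16 hours, and AC50 values came from standard Hill modelling.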

[20] = Cellular Toxicity (caspase-3) Renal Proximal Tubule (AID 667);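 further: cells exposed to compound for 16 hours at 37 °C before detection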
Procedure, shortened: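 In qHTS format, rat primary proximal tubule cells seeded at 1000 per well are exposed to compounds for 16 hours at 37 °C. An increase in Caspase-Glo 3/7 luminescence indicates caspase activation.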

Measured: Potency

3',5'-cyclic-AMP phosphodiesterase 4B (Homo sapiens), sequence (Q07343 whole entry, looked up): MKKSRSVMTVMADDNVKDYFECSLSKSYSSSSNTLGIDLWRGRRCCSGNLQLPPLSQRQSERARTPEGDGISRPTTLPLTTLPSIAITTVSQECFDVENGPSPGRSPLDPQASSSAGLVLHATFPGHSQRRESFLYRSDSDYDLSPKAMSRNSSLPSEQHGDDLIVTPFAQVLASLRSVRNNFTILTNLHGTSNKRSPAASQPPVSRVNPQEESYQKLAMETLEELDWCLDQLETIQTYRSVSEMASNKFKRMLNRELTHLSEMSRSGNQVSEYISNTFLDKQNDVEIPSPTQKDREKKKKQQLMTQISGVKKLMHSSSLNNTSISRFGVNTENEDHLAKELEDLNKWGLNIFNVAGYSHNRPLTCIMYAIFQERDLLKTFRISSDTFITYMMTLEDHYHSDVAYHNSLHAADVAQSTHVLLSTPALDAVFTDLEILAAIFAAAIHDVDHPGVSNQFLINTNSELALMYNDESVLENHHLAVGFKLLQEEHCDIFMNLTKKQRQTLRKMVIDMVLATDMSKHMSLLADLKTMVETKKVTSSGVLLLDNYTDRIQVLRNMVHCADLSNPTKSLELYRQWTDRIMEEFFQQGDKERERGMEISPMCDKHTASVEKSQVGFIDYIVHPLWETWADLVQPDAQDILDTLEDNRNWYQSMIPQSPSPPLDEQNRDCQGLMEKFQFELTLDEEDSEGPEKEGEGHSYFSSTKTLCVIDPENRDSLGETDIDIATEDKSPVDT

O=C(NCCO[N+](=O)[O-])c1cccnc1
inactive: [1] | [2]

O=C(O)c1cccnc1Nc1cccc(C(F)(F)F)c1
inactive: [1] | [2]

NNc1nncc2ccccc12
inactive: [1] | [2]

Cc1cc2cc3c(C)cc(=O)oc3c(C)c2o1
inactive: [1] | [2]

Cc1cc(=O)oc2cc(O)ccc12
inactive: [1] | [2]

Cc1cc(C2CCCCC2)n(O)c(=O)c1
inactive: [1] | [2]

COC(=O)[C@H](Cc1ccccc1)NC(=O)[C@@H](N)CC(=O)O (H-Asp-Phe-OMe)
not listed: [2]
inactive: all other assays above

CCCCc1ccc2nc(NC(=O)OC)[nH]c2c1
inactive: [1] | [2]

CC(=O)Nc1ccc(O)cc1
not listed: [2]
inactive: all other assays above

COc1c2occc2cc2ccc(=O)oc12
not listed: [2]
inactive: all other assays above

CCN(CC)CCOc1ccc(Cc2ccccc2)cc1
inactive: [1]

Nc1ccc(S(N)(=O)=O)cc1
inactive: all assays above

CCC1=C(C)CN(C(=O)NCCc2ccc(S(=O)(=O)NC(=O)NC3CCC(C)CC3)cc2)C1=O (configuration not stated)
inactive: [1] | [2]

CS(=O)(=O)OCCCCOS(C)(=O)=O
not listed: [2]
inactive: all other assays above

Cc1ccc(C)c(OCCCC(C)(C)C(=O)O)c1
inactive: all assays above

NS(=O)(=O)c1cc(C(=O)O)c(NCc2ccco2)cc1Cl
not listed: [6] | [17]
inactive: all other assays above

COC(=O)C1=C(C)NC(C)=C(C(=O)OC(C)C)C1c1cccc2nonc12 (configuration not stated)
inactive: [1]
